Compound activity: PubChem BioAssay, National Center for Advancing Translational Sciences (NCATS)
PNC inhibitor = blocks assembly of the perinucleolar compartment; 140,000 compounds, 3.1% hits; AID 2417; PC3M PTB-GFP, PNC prevalence imaging, 16 h; stronger effect = lower value; activity change (PNC), negative = inhibition, % at 10 µM;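 active = readout at or below -70, meaning at least 70% loss of cells showing the perinucleolar compartment, a nuclear body marking cancer cells; inconclusive = readout between -30 and a set limit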;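 note: plate controls were DMSO wells for no effect and camptothecin positive control wells for full effect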
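Compounds are pinned in duplicate onto adhered PC3M cells stably expressing GFP-tagged PTB and incubated 16 h at 37 C. Cells are then fixed, nuclei stained with Hoechst, and PNC-positive cells counted.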
ALOX12 inhib = blocks human 12-lipoxygenase activity; P18054; purified 12-hLO, xylenol orange hydroperoxide absorbance; Potency, µM (series often up to 57.1 µM), for inactives: at the highest dose activity change, negative = inhibition, actives largely listed as inhibitors; 150,000 compounds, 0.12% hits; note: potency is the fitted concentration of half-maximal effect; nearly all actives have a fitted effect of over 55% in size
Target sequence (P18054 whole entry, looked up): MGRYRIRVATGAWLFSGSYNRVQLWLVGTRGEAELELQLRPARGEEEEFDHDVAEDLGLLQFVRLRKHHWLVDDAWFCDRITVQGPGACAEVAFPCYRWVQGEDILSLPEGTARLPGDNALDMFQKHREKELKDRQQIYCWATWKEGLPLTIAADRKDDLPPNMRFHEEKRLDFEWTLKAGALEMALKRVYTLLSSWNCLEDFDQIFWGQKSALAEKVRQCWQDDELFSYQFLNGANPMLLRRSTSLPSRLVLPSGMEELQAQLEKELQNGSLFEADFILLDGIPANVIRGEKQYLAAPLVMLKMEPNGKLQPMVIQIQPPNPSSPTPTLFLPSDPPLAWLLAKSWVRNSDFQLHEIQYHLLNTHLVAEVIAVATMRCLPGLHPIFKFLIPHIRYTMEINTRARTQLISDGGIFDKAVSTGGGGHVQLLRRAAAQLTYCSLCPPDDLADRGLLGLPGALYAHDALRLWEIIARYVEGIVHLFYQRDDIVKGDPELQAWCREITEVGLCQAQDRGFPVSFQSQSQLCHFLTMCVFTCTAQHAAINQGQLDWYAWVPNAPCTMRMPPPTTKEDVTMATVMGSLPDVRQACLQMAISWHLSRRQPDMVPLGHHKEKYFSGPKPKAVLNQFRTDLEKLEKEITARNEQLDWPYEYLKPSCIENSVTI
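Purified human 12hLO (150 nM final) was preincubated with compounds for 15 min at room temperature in 25 mM Hepes pH 7.0, 0.01% Triton X-100, then reacted with 40 uM arachidonic acid for 30 min. Hydroperoxide was detected with ferrous iron/xylenol orange.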
IMPase inh = IMPase inhibition in cells; P97697; AID 901; inhibition (IP1 accumulation), % at 46.1 µM; 120,000 tested, under 10 active; CHO-M1 cells, IP1 accumulation, HTRF TR-FRET ratio; active = well fitted curve in the direction sought with a large enough effect in the signal ratio, not every such curve was filed as active; inconclusive = small, poorly fitted or top-dose-only effect, or a change in a side signal; inactive = no such curve, though single readings can be large or run the other way; the % refers to the signal ratio;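 note: cells stimulated with carbachol in lithium chloride buffer; plate controls were DMSO basal wells for no effect and reference inhibitor wells for full effect; higher means more IMPase inhibition seen as more IP1 and lower FRET ratio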
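Cellular IMPase inhibition is scored as a rise in cytosolic IP1, detected by competitive TR-FRET between d2-labelled IP1 and a europium anti-IP1 antibody. M1-expressing CHO cells were stimulated with carbachol for 30 min at 37C, with lithium (50 mM LiCl) present in the buffer.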
HPGD block = inhibitors of human 15-hydroxyprostaglandin dehydrogenase (HPGD); P15428; purified HPGD, NADH fluorescence kinetic, PGE2 substrate; Potency, µM, without a hit: top-dose activity change, negative = inhibition, usual class: inhibitors; 150,000 compounds, 4.3% hits; AID 894; active = well fitted inhibition curve with a large enough effect, not every such curve was filed as active; inconclusive = small, poorly fitted or top-dose-only effect, or another doubt; inactive = no such curve, though single readings can be large or run the other way; note: potency is the fitted concentration of half-maximal effect
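NADH formation kinetics: reaction with 30 uM PGE2 and 1 mM NAD+ (final), 20 nM enzyme, Tris-HCl pH 8 with Tween 20, after 15 min compound preincubation at room temperature. Fluorescence change, last versus first of five reads.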
IMPase Li inh = membrane-permeable IMPase blocker, potentiated with lithium; Potency, µM (top dose mostly 59.4 µM), inactives show at the highest dose activity, negative = IMPase inhibition, actives largely listed as inhibitors; 210,000 compounds, 0.35% hits; CHO-M1 cells, IP1 TR-FRET (IP-One), carbachol + lithium; AID 1457;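 note: IP1 builds up when IMPase is blocked and the TR-FRET signal falls; potency is the fitted concentration of half-maximal effect; plate controls were basal vehicle for no effect and high inhibitor control for full effect; nearly all actives have a fitted effect of over 50% in size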
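Concentration–response in CHO-M1 cells, lithium-potentiated; 30 min at 37C. IP1 detected by competitive TR-FRET after 10 min lysis at RT. Hill-fitted AC50.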
ALDH1A1 inh = ALDH1A1 (human) enzyme inhibition; P00352; Purified ALDH1A1, NADH fluorescence, propionaldehyde substrate; Potency, µM (top dose mostly 75.3 µM), for inactives: top-dose activity, negative = inhibition, actives largely listed as inhibitors; 220,000 compounds, 7.3% hits; active = well fitted inhibition curve with a large enough effect, not every such curve was filed as active; inconclusive = small, poorly fitted or top-dose-only effect, or another doubt; inactive = no such curve, though single readings can be large or run the other way;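 note: potency is the fitted concentration of half-maximal effect; plate controls were no enzyme wells and a reference inhibitor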
* hit, by the source's call; ? = inconclusive; · = no result shown; [ ] = remark or other dose. Sampled rows, rich in hits. Any-hit rate of the full collection: about 11%. Unless noted, calls come from the whole dose curve; as a rule, active = well fitted curve in the direction sought with a large enough effect; inconclusive = small, poorly fitted or top-dose-only effect, or another doubt; inactive = no such curve, though single readings can be large; an effect the other way counts as inactive or inconclusive. Unless noted, % is set by controls: 0 for no effect and ±100 for the full control effect.

SMILES	PNC inhibitor	ALOX12 inhib	IMPase inh	HPGD block	IMPase Li inh	ALDH1A1 inh
O=C(COC(=O)c1c[nH]c(=O)[nH]c1=O)Nc1ccccc1F	·	·	·	·	-3%	28µM*
Cc1ccc(/C=C/C(=O)Nc2ccc(S(N)(=O)=O)cc2)o1	·	·	11	·	3%	25µM*
CCOC(=O)C1C(C(=O)OC)=C(CC(C)C)c2ccccc2N1S(=O)(=O)C(F)(F)F (configuration not stated)	·	0%[0.00818 µM]	·	-8%	16%	2%
O=C(c1ccco1)N1CCN(C(=O)C2CC2)CC1	-6	3%	·	-4%	-2%	-11%
CCC1=C2CC[C@H]3C(=O)N(CC(=O)OC)C(=O)[C@H]3[C@H]2[C@@]2(Cc3ccccc3)C(=NCCOC)OC(=O)N2C1=O	·	1%	·	-8%	-6%	-10%
CC1CCCC(NC(=O)COC(=O)[C@@H](NC(=O)c2ccco2)C(C)C)C1C (some centres not stated)	·	·	·	·	27%	?
CCCC(=O)NCc1cc(-c2nn(C)c(=O)c3ccccc23)ccc1C	-9	7%	10	18µM*	1%[38.3 µM]	-8%
CCc1nn(CCCC(=O)N2CCc3ccccc3C2)c(=O)c2cc3occc3n12	60	-17%	10	32µM*	10%[38.3 µM]	?
Cc1nnc(NC(=O)CC(CN(C)S(=O)(=O)c2ccccc2)c2ccccc2)s1 (configuration not stated)	?	-4%	2	-1%	-11%[38.3 µM]	?
Cc1ccc(-n2nc(C)c3c2OC(N)=C(C#N)C3c2ccc(C)o2)cc1 (configuration not stated)	46	-11%	13	-25%	0%	1.6µM*
CCN1C(=O)NC2=C(C(=O)c3ccccc32)C1c1ccccc1F (configuration not stated)	?	-5%	2	-10%	46%[38.3 µM]	0.32µM*
CCn1c2ccccc2c2nnc(NN)nc21	30	-6%	·	-16%	13%	16µM*
Cc1noc(C)c1C(=O)N1CCC2(CCCN(C(=O)Nc3cccc(F)c3)C2)CC1	·	4%	·	-2%	-7%	3%
CCCCC/C=C\C\C=C/C=C/C=C/[C@@H](O)[C@@H](O)CCCC(=O)O	·	0%	·	-9%	14%	14%
COc1ccc2nc(NC(=O)CSc3nc(C)cc(=O)[nH]3)sc2c1	-7	-27%	5	28µM*	32%[38.3 µM]	?
Fc1cccc(CN2CCN(C(=S)NCCc3ccccc3)CC2)c1	·	·	·	·	0%	?
Cc1ccc(/C=C/C(=O)Nc2ncc(C)s2)o1	29	-9%	8	-10%	-1%	?
O=C(/C=C\C=C/c1ccc2c(c1)OCO2)N1CCCCC1	·	-3%[25.6 µM]	0[20.6 µM]	10µM*	4%	?
Cc1nnc(Sc2cc(NCCCO)c([N+](=O)[O-])c3nonc23)s1	·	·	·	·	29%	?
Cc1ccc(NC(=O)CC(O)(C(F)(F)F)C(F)(F)F)c(Br)c1	?	-11%	-3	-14%	26%[38.3 µM]	3%
O=C(NCCC1=CCCCC1)c1coc(=O)c(Br)c1	-7	-2%	-9	-13%	28µM*	?
CCOC(=O)c1ccc(NC(=O)CSCc2ccco2)cc1	11	-13%	-5	-27%	30%[38.3 µM]	2.2µM*
CC1(C)CC(=O)C(=Cc2cn(CCC#N)nc2-c2ccc(Cl)cc2)C(=O)C1	0	-8%	·	16µM*	1%	-6%
COC(=O)c1ccc(C(NC(=O)OCc2ccccc2)/C(C)=C/[C@@H](C)C(=O)NCc2cccnc2)cc1 (some centres not stated)	·	4%	·	-4%	2%	-5%
COc1ccc(OCCCC(=O)Nc2ccc3c(c2)OCCO3)cc1	-20	5%	4	-20%	18%[38.3 µM]	22µM*
SMILES	PNC inhibitor	ALOX12 inhib	IMPase inh	HPGD block	IMPase Li inh	ALDH1A1 inh
CCOC(=O)C1CCN(Cc2ccccc2C)CC1	17	-8%	8	-6%	59%[38.3 µM]	?
CN(C)S(=O)(=O)N(CC(=O)NCCSc1ccccc1)c1ccccc1	·	·	2	·	·	·
COc1ccccc1Nc1ccc(N)cc1	·	·	·	·	14%	28µM*
CC(C)COC(=O)CNc1n[nH]c(=S)[nH]c1=O	23	-5%	?	-19%	?	-15%
CC(C)CCNC(=O)CSc1nc2ccccc2s1	·	·	·	·	6%	18µM*
Cc1ccc(NC(=S)NNC(=O)C2CC2c2ccc(C)cc2)cc1 (configuration not stated)	-100*	-14%	2	-18%	0%	?
c1ccc(CC2CCN(C3=Nc4cccc5cccc3c45)CC2)cc1	-2	-12%	6	-9%	29%[38.3 µM]	14µM*
COc1ccc(-c2nc3cc(NC(=S)NC(=O)Cc4ccccc4)ccc3o2)cc1	-6	-4%	·	-14%	-30%	11µM*
Cc1ccc(-c2csc(NC(=O)CSc3nc(C)cc(=O)[nH]3)n2)cc1	-89*	-17%	-4	28µM*	35%[38.3 µM]	?
COc1cccc(OCc2ccc(C(=O)NCC3CCCO3)cc2)c1 (configuration not stated)	-11	-1%	·	10µM*	-3%	-6%
Cc1ccc(-c2nc(CS(=O)CC(=O)NCc3ccccc3)c(C)o2)cc1 (configuration not stated)	-11	-2%	-2	-2%	-3%[38.3 µM]	-4%
COc1ccc(Cn2nnnc2CN2CCC(O)(c3ccccc3F)CC2)cc1	·	·	·	·	7%	8.9µM*
COC(=O)CSc1ccc2nnc(-c3ccc(OC)c(OC)c3)n2n1	-17	3%	-2	?	6%	1%
CCOC(=O)c1c(NC(=O)Cn2nnc3ccccc32)sc2c1CCC(C)C2 (configuration not stated)	?	-9%	1	-26%	0%[38.3 µM]	-2%
O=C(CSc1nnc(CNC(=O)c2cccs2)o1)NC1CCCC1	-100*	6%	-10	-19%	2%	-2%
N=C(N)SC(c1ccccc1)c1ccccc1	·	2%[11.4 µM]	·	-4%	-8%	5%[13.5 µM]
O=C(CN(Cc1ccco1)S(=O)(=O)c1ccccc1)N/N=C/c1ccccc1C(=O)O	·	·	·	·	12%	6%
Cn1c(=O)c2[nH]c(SCCN3CCOCC3)nc2n(C)c1=S	·	3%[11.4 µM]	·	5.6µM*	3%	-11%[13.5 µM]
S=C(Nc1ccccc1)NC1CCN(Cc2ccccc2)CC1	·	·	·	·	5%	14µM*
Cc1ccc(S(=O)(=O)NNC(=O)c2ccncc2)cc1	32	1%	-11	-2%	-4%	3%
CC(C)[C@H](NC(=O)OC(C)(C)C)[C@@H](O)CC(=O)OC(C)(C)C	·	·	·	·	·	2%[13.5 µM]
CCS(=O)(=O)Nc1cccc(C2=NN(S(=O)(=O)c3ccccc3)C(c3cccs3)C2)c1 (configuration not stated)	23	-6%	6	-12%	3%[38.3 µM]	?
CC(=O)NS(=O)(=O)c1ccc(NC(=O)COc2ccc(C(=O)c3ccccc3)cc2)cc1	-12	-2%	·	25µM*	-7%	10µM*
O=C(CCC(=O)OCC(=O)c1ccc(Cl)cc1)NC1CCCCC1	?	1%	0	-20%	-20%[38.3 µM]	-5%
COc1ccc(Oc2coc3cc(OC(=O)/C=C/c4ccc(F)cc4)ccc3c2=O)cc1	35	0%	1	·	·	3%
